Sampled rows, rich in hits. Any-hit rate of the full collection: about 4.7%.
SUMO HTRF inh – inhibitors of human SUMOylation (UBC9) | HTRF SUMOylation assay, SAE1/SAE2 + UBC9, in vitro | hit rate 0.36% among 290,000 | inhibition, % at 35 µM | P63279; in the data active = inhibition above about 50%, passing the limit was not always enough
PABP1 MLLE inh – inhibitors of microRNA-mediated deadenylation, human PABP1 MLLE binding | P11940 | GST-MLLE / FITC-PAM2 fluorescence polarization | inhibition, % at 20 µM | hit rate 0.36% among 360,000 | AID 588489; in the data active = inhibition above about 35%, passing the limit was not always enough;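 note: plate controls were DMSO wells with GST-MLLE for no effect and wells lacking GST-MLLE protein for full effect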
Target sequence (P11940 whole entry, looked up): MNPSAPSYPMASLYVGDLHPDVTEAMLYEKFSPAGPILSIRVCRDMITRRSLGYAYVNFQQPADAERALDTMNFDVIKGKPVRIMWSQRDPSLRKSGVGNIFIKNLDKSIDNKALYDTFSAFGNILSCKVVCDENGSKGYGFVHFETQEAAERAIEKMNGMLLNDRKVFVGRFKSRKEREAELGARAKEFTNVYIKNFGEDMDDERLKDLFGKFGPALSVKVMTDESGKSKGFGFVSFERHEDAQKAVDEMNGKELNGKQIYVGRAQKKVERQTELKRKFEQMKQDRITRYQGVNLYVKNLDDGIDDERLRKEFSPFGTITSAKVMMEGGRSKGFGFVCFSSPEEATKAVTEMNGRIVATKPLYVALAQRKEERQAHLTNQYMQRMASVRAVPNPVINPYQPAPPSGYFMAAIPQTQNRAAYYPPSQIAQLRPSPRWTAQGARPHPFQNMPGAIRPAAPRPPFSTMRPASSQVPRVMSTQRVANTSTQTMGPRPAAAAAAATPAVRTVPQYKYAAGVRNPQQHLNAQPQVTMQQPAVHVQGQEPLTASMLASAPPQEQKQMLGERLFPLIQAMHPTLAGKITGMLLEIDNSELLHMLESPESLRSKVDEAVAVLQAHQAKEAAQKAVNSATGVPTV
Efflux pump mplx – antifungal efflux pump inhibition, Nile Red retention. S. cerevisiae Candida pump triplex. inhibition, % at 10 µM. hit rate 0.44% among 330,000;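 active = plate passing quality check with inhibition over a set limit, or well fluorescence over plate mean plus 4 SD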;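 note: Nile Red retained in pooled yeast measured as flow cytometry median fluorescence; 0% = buffer negative control and 100% = Enniatin B positive control; higher means more Nile Red kept so more efflux inhibition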
ALR inh – inhibitors of human sulfhydryl oxidase ALR; purified ALR, DTT oxidation, H2O2 HRP-luminol luminescence; inhibition, % (test concentration not listed); hit rate 3.8% among 290,000; AID 485317;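 active = mean replicate inhibition above about 79%, with every replicate also reaching it, limit read from the data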
PABP polyA inh – blocks human PABP binding to poly(A) RNA | fluorescence polarization | inhibition, % at 35 µM | hit rate 1% among 290,000;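 note: calls also rest on retests at 20 µM and on dose response follow-up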
eIF4H inh – inhibitors of RNA binding by human eIF4H; eIF4H fluorescence polarization binding assay; inhibition, % at 35 µM; hit rate 0.94% among 290,000; AID 2012;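 note: calls also rest on retests at 20 µM and on dose response follow-up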
The depositor's hits bear a star. Unless noted, the rule behind the calls is not given here.

Screening CCOc1cc(/C=C2/NC(=O)N(CC(=O)OC)C2=O)ccc1O returned SUMO HTRF inh 5, PABP1 MLLE inh 1, Efflux pump mplx 0, ALR inh 96*, PABP polyA inh -4 and eIF4H inh 3.
Screening Cc1ccc(OCC(=O)Nc2nnc(S(=O)(=O)N3CCCCC3)s2)cc1 returned SUMO HTRF inh 20, PABP1 MLLE inh -58, Efflux pump mplx 0, ALR inh -3, PABP polyA inh 23* and eIF4H inh 83*.
`COc1ccc([C@H]2C[C@@H](O)[C@H](n3cc(COC(=O)c4ccccc4)nn3)CN2C(=O)c2cccs2)cc1` gave PABP1 MLLE inh -4.
For COc1ccc(-c2cn3c4c(sc3n2)CCCC4)cc1 the results were SUMO HTRF inh 7, PABP1 MLLE inh 6, Efflux pump mplx 0, ALR inh 96*, PABP polyA inh -1 and eIF4H inh -2.
For NC(=O)CC1NC(=O)c2cc([N+](=O)[O-])cc(I)c2OCCC(C(N)=O)NC(=O)[C@@H]2CCCN2C1=O (stereo not given in full) the results were SUMO HTRF inh 11, Efflux pump mplx 0, ALR inh -10, PABP polyA inh 59 and eIF4H inh active.
For CCOC(=O)COc1nc(-c2ccc(C)cc2)cc(-c2ccco2)c1C#N the results were SUMO HTRF inh 22, PABP1 MLLE inh -6, Efflux pump mplx 0, ALR inh 0, PABP polyA inh -9 and eIF4H inh -1.
CCNC(=O)C1CCCN(C(=O)c2ccccc2)CC1 (stereo not given) was read as PABP1 MLLE inh 4.
`CC1=CC(C)C2(COC(=O)Nc3ccccc3)COC(C)C1C2C` (stereo not given) gave SUMO HTRF inh -1, PABP1 MLLE inh -6, Efflux pump mplx 0, ALR inh -3, PABP polyA inh -5 and eIF4H inh 6.
CCOC(=O)C1(CC2CC2)CCN(Cc2ccc(OC)cc2F)CC1 was read as SUMO HTRF inh 13, PABP1 MLLE inh -7, Efflux pump mplx 0, ALR inh 1, PABP polyA inh 76 and eIF4H inh 89*.
For Cc1cc(OCC(O)CNC(C)c2ccccc2)ccc1C(C)C (stereo not given) the results were SUMO HTRF inh -5, PABP1 MLLE inh -2, Efflux pump mplx 0, ALR inh -19, PABP polyA inh 11 and eIF4H inh 3.
For COc1cc(NC(=O)c2cccs2)c(OC)cc1NC(=O)Nc1ccc(F)cc1 the results were SUMO HTRF inh 14, PABP1 MLLE inh 3, Efflux pump mplx 0, ALR inh -17, PABP polyA inh 1 and eIF4H inh 5.
Screening COc1cccc(NC(=O)CSc2nc(O)c(C)c(=O)n2-c2ccc(C)cc2)c1 returned SUMO HTRF inh 14, PABP1 MLLE inh 26, Efflux pump mplx 0, ALR inh 98*, PABP polyA inh -5 and eIF4H inh -11.
Screening CC1CC(C)(C)NC(=S)N1CCC(=O)Nc1ccc2c(c1)OCCO2 (stereo not given) returned SUMO HTRF inh 2, PABP1 MLLE inh 0, Efflux pump mplx 0, ALR inh 2, PABP polyA inh 20 and eIF4H inh -9.
`CN(C)c1ccc(NC(=O)C2C3C=CC(C3)C2C(=O)O)cc1` (stereo not given) gave SUMO HTRF inh -244, PABP1 MLLE inh 18, Efflux pump mplx 0, ALR inh 99*, PABP polyA inh 5 and eIF4H inh 28.
Screening CSc1nsc(SCC(=O)NCc2ccccc2)n1 returned SUMO HTRF inh -1, PABP1 MLLE inh 40*, Efflux pump mplx 0, ALR inh -8, PABP polyA inh 2 and eIF4H inh 5.
COc1cc2c(cc1OC)C1(Nc3c-2c(C)nn3-c2ccccc2)C(=O)Nc2ccccc21 (stereo not given) was read as SUMO HTRF inh -5, PABP1 MLLE inh -10, Efflux pump mplx 0, ALR inh -27, PABP polyA inh 3 and eIF4H inh -2.
Cc1cccc(-n2c(C)n[nH]c2=S)c1C was read as SUMO HTRF inh -13, PABP1 MLLE inh 13, Efflux pump mplx 0, ALR inh 77*, PABP polyA inh 5 and eIF4H inh -6.
`COc1ccc(/C=C/C(=O)OCC(=O)c2cc(C)ccc2C)cc1` gave PABP1 MLLE inh -3.
For CCOc1cccc(CN2CCCC(C(=O)c3cccc(C(F)(F)F)c3)C2)c1O (stereo not given) the results were SUMO HTRF inh -12, PABP1 MLLE inh -10, Efflux pump mplx 0, ALR inh 43, PABP polyA inh -4 and eIF4H inh -7.
Screening CCCNC(=O)OC[C@H]1O[C@H](CCO/N=C/C[C@@H]2C=C[C@H](OC(C)=O)[C@@H](COC(C)=O)O2)C=C[C@@H]1Oc1ccc(OC)cc1 returned SUMO HTRF inh -23, Efflux pump mplx 0, ALR inh -12, PABP polyA inh -2 and eIF4H inh 2.
`O=C1CC(c2ccc(F)cc2)Cc2nc(N3CCN(c4ccccc4)CC3)ncc21` (stereo not given) gave SUMO HTRF inh -10, PABP1 MLLE inh -5, Efflux pump mplx 0, PABP polyA inh 4 and eIF4H inh -5.
Cc1cc(C(=O)OCC(=O)c2ccc(Br)s2)c(C)o1 was read as SUMO HTRF inh -9, Efflux pump mplx 0, ALR inh 7, PABP polyA inh 87* and eIF4H inh 70*.
Screening CCOC(=O)CSC(=S)NC(=O)c1ccc(OC)cc1 returned SUMO HTRF inh -11, PABP1 MLLE inh 17, Efflux pump mplx 0, ALR inh 100*, PABP polyA inh -18 and eIF4H inh -1.
O=C(N/N=C/C=C/c1ccccc1)c1ccncc1 was read as SUMO HTRF inh 9, PABP1 MLLE inh 6, Efflux pump mplx -3, ALR inh -5, PABP polyA inh -16 and eIF4H inh -4.
`Cc1ccc(S(=O)(=O)Nc2c(C(=O)O)[nH]c3ccccc23)cc1C` gave SUMO HTRF inh 10, PABP1 MLLE inh 6, Efflux pump mplx 0, ALR inh 98*, PABP polyA inh 15 and eIF4H inh 2.
For O=C(Cc1ccc(N2CCNC2=O)cc1)N1CCCC(Nc2cccc(F)c2)C1 (stereo not given) the results were SUMO HTRF inh -2, PABP1 MLLE inh 2, Efflux pump mplx 3, ALR inh 99*, PABP polyA inh 14 and eIF4H inh 5.
Screening COc1ccc(C(=O)NC(=S)NNC(=O)COc2ccccc2)cc1 returned SUMO HTRF inh -17, PABP1 MLLE inh 25, Efflux pump mplx 0, ALR inh 98*, PABP polyA inh 5 and eIF4H inh 10.
Screening COc1cccc(/C=C2\SC(=S)N(C(C)C(=O)NC3C=CS(=O)(=O)C3)C2=O)c1 (stereo not given) returned SUMO HTRF inh -1, PABP1 MLLE inh 35, Efflux pump mplx 0, ALR inh 62, PABP polyA inh 1 and eIF4H inh 4.
For CN1CC=C2C(C#N)=C(N)C(C#N)(C#N)C(c3ccsc3)C2C1 (stereo not given) the results were SUMO HTRF inh 27, PABP1 MLLE inh 122, Efflux pump mplx 0, ALR inh 33, PABP polyA inh inconclusive and eIF4H inh inconclusive.
`Cc1cccc(S(=O)(=O)NC(=O)C2(C)CCN2C(=O)Cc2ccc(C(C)(C)C)cc2)c1` (stereo not given) gave PABP1 MLLE inh -1.
`Cc1cc2c(cc1C)NC(C)CC(=O)N2` (stereo not given) gave PABP1 MLLE inh -14.
For CS(=O)(=O)N1N=C(c2ccco2)CC1c1ccc(Cl)cc1Cl (stereo not given) the results were SUMO HTRF inh 13, PABP1 MLLE inh -13, Efflux pump mplx 0, ALR inh 1, PABP polyA inh 2 and eIF4H inh -3.
Screening COc1ccc(CNC(=O)CSc2ncnc3ccccc23)cc1OC returned SUMO HTRF inh -2, PABP1 MLLE inh -39, Efflux pump mplx 0, ALR inh 89*, PABP polyA inh -13 and eIF4H inh -4.

Screening results from PubChem BioAssay.
